# Data published in the supplement of paper PMC11150407.
# Counter-ions that a name gives are not always drawn. The campaign covered roughly 2,100 compounds. About 180 (8.6%) showed an effect of 50% or more. The full list was thinned out, with strong results kept by preference.
# Tested on: MOLM1 and UCSD/AML1 (averaged)
# Assay: cell viability relative to DMSO control (POC); higher = less growth inhibition
# Conditions: 1 µM; 72 h
# Description: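 Primary viability screen in the 3q26 EVI1-high AML cell lines MOLM1 and UCSD/AML1 (1.5e3 cells/well, 384-well), compounds at 1 uM for 72 h. ATP CellTiter-Glo read-out given as percent of viable cells over DMSO control (POC), averaged over duplicates. DMSO was the negative control and 5 uM etoposide the positive control. This mapping covers the MicroSource Spectrum and Selleck anticancer libraries (drug names).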
row,Structure (SMILES),cell viability
1,CC[C@H](C)[C@H](N)C1=N[C@H](C(=O)N[C@@H](CC(C)C)C(=O)N[C@H](CCC(=O)O)C(=O)N[C@H](C(=O)N[C@H]2CCCCNC(=O)[C@H](CC(N)=O)NC(=O)[C@@H](CC(=O)O)NC(=O)[C@H](Cc3cnc[nH]3)NC(=O)[C@@H](Cc3ccccc3)NC(=O)[C@H]([C@@H](C)CC)NC(=O)[C@@H](CCCN)NC2=O)[C@@H](C)CC)CS1,94.8%
2,CC(C)C[C@@H]1NC(=O)[C@H](CCCN)NC(=O)[C@H](C(C)C)NC(=O)[C@H](Cc2ccc(O)cc2)N[C@@H](CCC(=O)O)C(=O)N[C@@H](CC(N)=O)C(=O)[C@@H](Cc2ccccc2)NC(=O)[C@H](Cc2ccccc2)NC(=O)[C@@H]2CCCN2C(=O)[C@@H](Cc2ccccc2)NC1=O,13%
3,CC1=C(CCC(=O)O)c2cc3[nH]c(cc4nc(cc5[nH]c(cc1n2)c(C)c5C(C)O)C(C)=C4C(C)O)c(C)c3CCC(=O)O (stereo unspecified),107%
4,COc1cc(O)c2c(c1)C(=O)c1cc(C)cc(O)c1C2=O,94.9%
5,O=C(/C=C/c1ccc(O)c(O)c1)O[C@H](Cc1ccc(O)c(O)c1)C(=O)O,104%
6,CNC(=O)c1cc(Oc2ccc(NC(=O)Nc3cc(C(C)(C)C)nn3-c3ccc4ncccc4c3)c(F)c2)ccn1 [DCC-2036 (Rebastinib)],24.6%
7,Cc1ccc(-n2nc(C(C)(C)C)cc2NC(=O)Nc2ccc(OCCN3CCOCC3)c3ccccc23)cc1 [BIRB 796 (Doramapimod)],85.1%
8,CNC(=O)c1cc(Oc2ccc(NC(=O)Nc3ccc(Cl)c(C(F)(F)F)c3)cc2)ccn1 [Sorafenib (Nexavar)],59.7%
9,CNC(=O)c1cc(Oc2ccc(NC(=O)Nc3ccc(Cl)c(C(F)(F)F)c3)c(F)c2)ccn1 [Regorafenib (BAY 73-4506)],28.9%
10,Cc1cc(OC(=O)c2c(C)cc(O)cc2O)cc(O)c1C(=O)O,103%
11,Nc1ccccc1C(=O)CC(N)C(=O)O (stereo unspecified),98.1%
12,CC(C)=CCC[C@@H](C)[C@@H]1CC[C@]2(C)C3=C(CC[C@@]12C)[C@@]1(C)CC[C@H](O)C(C)(C)[C@@H]1CC3,97.6%
13,COc1cc(OC)c2ccc(=O)oc2c1,99.1%
14,COc1cc(OC)c2c(c1Cl)O[C@@]1(C(=O)CC(=O)C[C@H]1C)C2=O,102%
15,Cc1ccc(C(=O)Nc2ccc(CN3CCN(C)CC3)c(C(F)(F)F)c2)cc1C#Cc1cnc2cccnn12,4.31%
16,CS(=O)(=O)N1CCN(Cc2cc3nc(-c4cccc5[nH]ncc45)nc(N4CCOCC4)c3s2)CC1 [Pictilisib (GDC-0941)],51.1%
17,CC1(C)C(=O)C=C[C@]2(C)[C@H]3CC[C@@]4(C)[C@H](c5ccoc5)OC(=O)[C@H]5O[C@]54[C@]3(C)C(=O)C[C@@H]12,84.7%
18,COc1ccc2c(c1)O[C@H]1c3ccc(OC)cc3OC[C@@H]21,105%
19,Cc1cc2c(F)c(Oc3ncnn4cc(OC[C@@H](C)O)c(C)c34)ccc2[nH]1,89.6%
20,Oc1cc(O)c2c(c1)O[C@H](c1ccc(O)c(O)c1)[C@H](O)C2,96.7%
21,O=C(O)c1cccnc1,95%

row,Structure (SMILES),cell viability
1,O=C(/C=C/c1cccnc1)NCCCCC1CCN(C(=O)c2ccccc2)CC1,12%
2,O=C(Nc1cccnc1)N1CCC(Cc2cccc(Oc3ccc(C(F)(F)F)cn3)c2)CC1,56.7%
3,COc1c(O)cc(O)cc1O,98.8%
4,O=C(O)CC[C@H]1CC[C@@](c2cc(F)ccc2F)(S(=O)(=O)c2ccc(Cl)cc2)CC1,71%
5,Cc1cccc2c3c(ccc12)C1=C(C(=O)C3=O)[C@@H](C)CO1,98.4%
6,CN(C)CC[C@H](CSc1ccccc1)Nc1ccc(S(=O)(=O)NC(=O)c2ccc(N3CCN(Cc4ccccc4-c4ccc(Cl)cc4)CC3)cc2)cc1[N+](=O)[O-],32.3%
7,CC1(C)CCC(c2ccc(Cl)cc2)=C(CN2CCN(c3ccc(C(=O)NS(=O)(=O)c4ccc(N[C@H](CCN5CCOCC5)CSc5ccccc5)c(S(=O)(=O)C(F)(F)F)c4)cc3)CC2)C1 [ABT-263 (Navitoclax)],6.23%
8,NC1(C(=O)O)CCC1,102%
9,OC[C@H]1O[C@@](CO)(O[C@H]2O[C@H](CO)[C@@H](O)[C@H](O)[C@H]2O)[C@@H](O[C@H]2O[C@H](CO)[C@@H](O)[C@H](O)[C@H]2O)[C@@H]1O,103%
10,CC(C)=CCc1c(O)cc2occ(-c3ccc4c(c3)OCO4)c(=O)c2c1O,100%
11,C[C@@H]1CC[C@H]2[C@](C)(CO)[C@@H](O)CC[C@]2(C)[C@@]12CC[C@@](CO)(CCO)O2,89.3%
12,C[C@@H]1O[C@@H](O[C@H]2[C@H](Oc3cc(O)c4c(=O)cc(-c5ccc(O)cc5)oc4c3)O[C@H](CO)[C@@H](O)[C@@H]2O)[C@H](O)[C@H](O)[C@H]1O,110%
13,Sc1nc2ccccc2s1,115%
14,C=CC(C)(O)CCC1C(=C)CC(O)C2C(C)(C)CCCC12C (stereo unspecified),105%
15,CC[C@]1(O)C[C@H]2CN(CCc3c([nH]c4ccccc34)[C@@](C(=O)OC)(c3cc4c(cc3OC)N(C=O)[C@H]3[C@@](O)(C(=O)OC)[C@H](OC(C)=O)[C@]5(CC)C=CCN6CC[C@]43[C@@H]65)C2)C1,11.3%
16,CC[C@]1(O)C[C@@H]2CN(CCc3c([nH]c4ccccc34)[C@@](C(=O)OC)(c3cc4c(cc3OC)N(C)[C@H]3[C@@](O)(C(=O)OC)[C@H](OC(C)=O)[C@]5(CC)C=CCN6CC[C@]43[C@@H]65)C2)C1,7.14%
17,CC[C@]1(O)C[C@@H]2CN(CCc3c([nH]c4ccccc34)[C@@](C(=O)OC)(c3cc4c(cc3OC)N(C)[C@H]3[C@@](O)(C(=O)OC)[C@H](OC(C)=O)[C@]5(CC)C=CCN6CC[C@]43[C@@H]65)C2)C1 [Vinblastine],8.43%
18,CC[C@]1(O)C[C@H]2CN(CCc3c([nH]c4ccccc34)[C@@](C(=O)OC)(c3cc4c(cc3OC)N(C=O)[C@H]3[C@@](O)(C(=O)OC)[C@H](OC(C)=O)[C@]5(CC)C=CCN6CC[C@]43[C@@H]65)C2)C1 [Vincristine Sulfate],7.83%
19,COc1ccc2c(=O)c(-c3ccc(O)cc3)coc2c1,84.7%
20,CC(C)c1c(O)ccc2c1CC[C@H]1C(C)(C)CCC[C@]21C,90.4%
